Changes are numbered by the printed parent chain. In all, about 24,000 sequences were measured (“enrichment r”: median about 0.99, highest 2% from about 3.7 on). The sample holds the highest values, similar sequences and a random draw of the others, so the mix is not that of the screen.
T1: UNK ZnF1-3 (human, UniProt Q9C0B0 31-174)
T1 sequence: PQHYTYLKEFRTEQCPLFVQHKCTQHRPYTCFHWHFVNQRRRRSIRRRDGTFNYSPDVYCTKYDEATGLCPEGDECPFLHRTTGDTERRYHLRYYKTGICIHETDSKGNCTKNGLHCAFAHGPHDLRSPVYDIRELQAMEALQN

B1: 103221519_103221723_537_3pUTR_ENSMUSG00000041781_ENSMUST00000047357|mouse|control|control (ssRNA)
RNA: GGGAGUUCUACAGUCCGACGAUCCAAUCUGAGAGAACUUCAGCUGCUGUAUUUUGUCAAAGGCUGCAUCCACAUCAUCCAAUGUAAAGAGGGUAAAAUCUUCUGUAUUGUGUCGAGACUGAUAGAGGUCGUACAUGAACAUCUCAACAGAGGAUUGAGCAUCA
B2: chr4:25749455:25749456:-_ENSG00000091490_ENST00000264868|hu_hu|hu_hu_hu_mus_False|8_108 (ssRNA)
RNA: GGGAGUUCUACAGUCCGACGAUCGCAAGCACUAGGAUAGAAAAAUCCACAGGGGGAAAAAAUGUAAACCAAUGUACAAUGUUAUCGCCUUCCCUGUGUGUGGAGUGUUUGUCUCAAGGCUCCUUCUUGCCUUAUAAUUUGGGACAACAGAGGAUUGAGCAUCA
B3: chr11:46405157:46405158:+_ENSG00000110492_ENST00000395566|hu_hu|hu_hu_hu_mus_False|78_78 (ssRNA)
RNA: GGGAGUUCUACAGUCCGACGAUCCCCUCCCCACUUUGGGCACUUGGUGUGGGCGUGAAGGCAGGGCCGUGAUUGACAGAGCUGACAGGAAGACAAAAGGCACUGGUGGGUUAUAUCUUGGGCCUGUGGGAGAGGAGGGCUCCGCAACAGAGGAUUGAGCAUCA
B4: 52873384_52873592_4094_CDS_ENSMUSG00000035247_ENSMUST00000042052|mouse|control|control (ssRNA)
RNA: GGGAGUUCUACAGUCCGACGAUCCACCAGGCGCCUCUGCCUUCUAAGAUUAGCUUCUGCUUCUUUAGCUGCUUUCCCUAGUUGGUCUUCGCACACGCCAUUCACAGUGCCAUAGAGUUCAAAGCCGGAGAGCGAGAGGUAGUGCAACAGAGGAUUGAGCAUCA
B5: chr1:183098298:183098299:+_ENSMUSG00000062169_ENSMUST00000134115|mus_hu|FALSE|FALSE (ssRNA)
RNA: GGGAGUUCUACAGUCCGACGAUCUAUAAACAUGGCACCUUUCUGAUUUGCUUAGCCUCAGCAAGCCUGAUGUACUGUAAACUGACAGCCCAAAGGCUCUCUCAACUGCAUGAGUCACUGUUUUGGUUACUAAGAAUAUCUGAACAACAGAGGAUUGAGCAUCA
B6: 19964410_19964530_1467_3pUTR_ENSMUSG00000020152_ENSMUST00000000137|mouse|control|control (ssRNA)
RNA: GGGAGUUCUACAGUCCGACGAUCUCUAAAUGCCUACAAAGAAAGAAACAGAGCAGCAGCAACCCCUUGCCCUGGUAAUGUCUGCAAAGAUUUGGUAGCCUUAAACAACCAGAUUUACCCAUAUUAACAAGAAUUUAGCAAUGCCAACAGAGGAUUGAGCAUCA
B7: chr13:112505112:112505113:+_ENSMUSG00000032727_ENSMUST00000109272|mus_mus|FALSE|FALSE (ssRNA)
RNA: GGGAGUUCUACAGUCCGACGAUCCAUAAAGGAUUCGGGGACAGCAAUGCCCAUCUUCAAUCUCUUUGCUGGUCUUUCGGAUUCUUCGCUGCACAUGGGGUUUAACUCUGAGUGAUAAAAUCCAGUCUCAAAUAAAUUAAAACACAACAGAGGAUUGAGCAUCA
B8: chr7:149838072:149838073:-_ENSMUSG00000048583_ENSMUST00000000033|mus_hu|FALSE|FALSE (ssRNA)
RNA: GGGAGUUCUACAGUCCGACGAUCUCACUGCCCCCCUGUUACAUGGGGGGGGGGUUUAAUUUGGUUUCUGAGCGCAUAAAGCUAAGGAGGGGUAAAAAAAAAACAAAAAAAAAAAAAAAAGGAAAAAUGCCCCAAGAAACAAAGCAACAGAGGAUUGAGCAUCA
B9: chr7:149838072:149838073:-_ENSMUSG00000048583_ENSMUST00000000033|mus_hu|motif|central (ssRNA)
RNA: B8 RNA with U82G, A83G
B10: chr8:4269914:4269915:-_ENSMUSG00000002949_ENSMUST00000149827|mus_mus|motif|central (ssRNA)
RNA: GGGAGUUCUACAGUCCGACGAUCCUUCUUGGCCUCAUCUCGGAACUUUUUUAUACUUUCUUUCAUCUCUUUGUUUUUGGCGGAUUCUUGUUUGAUGUUAUCUAGCAAGCCUGACAAAAACCCUUUUCUGCUCCCAGAAGAAUACAACAGAGGAUUGAGCAUCA
B11: 19721883_19722003_1295_CDS_ENSMUSG00000050428_ENSMUST00000053109|mouse|control|control (ssRNA)
RNA: GGGAGUUCUACAGUCCGACGAUCAGGGCUCACUGUCAGGCACACAGUCUCUUCCUUCACGUUCUUGGUGCCAUCUUUGCCAAAGAAGAUGCACGCAUCCACUACACCUGUUACCACCACAUCUACAUGGAAUCCUGAUGCACCCAACAGAGGAUUGAGCAUCA
B12: chr18:56819859:56819860:+_ENSG00000166562_ENST00000588875|hu_mus|hu_hu_hu_mus_True|18_38 (ssRNA)
RNA: GGGAGUUCUACAGUCCGACGAUCAACCUUGAUUACUCUGUGAACUAUCGGAAUGUCUCUUCCUUCAACCUUAAAAACAACUAUUUCACCAGCUCUGAUUGGGUCUUCCCGGAAAUUUGUGAGGAACAGCAGAUCUCCUCUGUGCAACAGAGGAUUGAGCAUCA
B13: chr6:128323885:128323886:+_ENSMUSG00000001517_ENSMUST00000073316|mus_mus|motif|central (ssRNA)
RNA: GGGAGUUCUACAGUCCGACGAUCAGGGUCCUCCUCCAGGCCAGGGAAACUGAUGUCUAGAAGGAUCUUGCUGAGGCGGUCAUUCAUUGUGUCCAGGACAAGGCCUUCUGUGAGAGAACGGUUGGCUGAAAGGCUGGGAAUCUGCAACAGAGGAUUGAGCAUCA
B14: chr12:48459454:48459455:-_ENSG00000079387_ENST00000551330|hu_mus|motif|central (ssRNA)
RNA: GGGAGUUCUACAGUCCGACGAUCUGCUUUCUGCUCUUCAAUCCGGCGCAAUCUUUCCCGAGCUCGAGAGUCAUAAACGCGGGUUAAUUCUUUGAUCCAUAGCUCUGCCUGGAAGAACGUAGGGCUGGAAGCUGGAGUCUGAGACAACAGAGGAUUGAGCAUCA

Molecular target: T1, UNK ZnF1-3
Test: nsRBNS (natural sequence RNA bind-n-seq); RBNS binding buffer (assumed for nsRBNS): 25 mM Tris pH 7.5, 150 mM KCl, 3 mM MgCl2, 0.01% Triton X-100, 500 ug/ml BSA, 20 U/ml SUPERase-In, 4 C; UNK is unkempt and MSI1 is Musashi-1; names of the RNAs are library labels; protein concentration not given here; high values mean tight binding

Row | Binder | binding signal [enrichment R]
1 | B1 | 1.57
2 | B2 | 0.93
3 | B3 | 2.23
4 | B4 | 1.03
5 | B5 | 0.858
6 | B6 | 1.74
7 | B7 | 1.01
8 | B8 | 12.2
9 | B9 | 22.9
10 | B10 | 0.472
11 | B11 | 1.01
12 | B12 | 0.803
13 | B13 | 1.01
14 | B14 | 1.03

Reference: article PMC12136788
